# Laboratory results from PubChem BioAssay AID1063 (University of Pittsburgh Molecular Library Screening Center, 2008).
# The whole screen tested about 200,000 compounds, of which about 18,000 (9%) were called active. No stated cut-off is given here; in the data, active means inhibition above about 50%; inactive means the rest. The sample as a whole holds a higher share of actives than the screen did.
# Experiment: Leishmania major promastigote growth inhibition, primary screen (AID 1063);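 further: promastigotes grown with compound for 44 hours at 28 °C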
# Conditions: Leishmania major promastigotes, resazurin fluorescence viability; at 10 µM; hits give high values
row,SMILES,inhibition
1,O=C(CN1CCN(C(=O)c2cccc(F)c2)CC1)Nc1ccccc1F,-5.19% (inactive)
2,O=C(NNC(=O)c1ccccc1[N+](=O)[O-])Nc1ccccc1C(F)(F)F,0.59% (inactive)
3,CCOC(=O)C1(Cc2cccc(OC)c2)CCN(C(C)COC)CC1 (stereo unspecified),2.55% (inactive)
4,COc1ccccc1-n1c(=S)[nH]c2c(sc(=S)n2-c2ccc(C)cc2C)c1=O,-6.57% (inactive)
5,COc1ccc(C2C(C#N)=C(N)N(c3ncn[nH]3)C3=C2C(=O)CCC3)cc1 (stereo unspecified),-5.04% (inactive)
6,C=CCNc1nnc(SCC(=O)N2CCCCC2)c2ccccc12,54.3% (active)
7,Cc1ccc(Nc2nc(-c3sc(NC(=O)c4ccccc4)nc3C)cs2)cc1,15.7% (inactive)
8,COc1ccc(C2C(C(C)=O)=C(O)C(=O)N2CCc2c[nH]c3ccccc23)cc1 (stereo unspecified),-4.35% (inactive)
9,Cc1ccc(S(=O)(=O)NC(C(=O)N2CCOCCOCCOCCOCC2)c2ccccc2)cc1 (stereo unspecified),-7.01% (inactive)
10,O=C(Nc1ccc(S(=O)(=O)N2CCCCC2)cc1)c1cnccn1,-3.44% (inactive)
11,Cn1ncc2c(NNC(=O)Cc3cccc4ccccc34)ncnc21,61.6% (active)
12,Cc1cc(-c2csc(N)n2)c(C)n1Cc1ccccc1,7.08% (inactive)
13,O=C(CSc1nnc2scc(-c3ccc(F)cc3)n12)NCc1ccco1,-2.03% (inactive)
14,COc1ccc(CCNC(=O)Cn2c(=O)n(CC3CCCO3)c(=O)c3ccccc32)cc1OC (stereo unspecified),-4.82% (inactive)
15,CC(C)OCCCNC(=S)N1CCC(C(=O)c2ccc3c(c2)OCCO3)CC1,-1.34% (inactive)
16,CCCCN(C(=O)c1ccc(OC(F)(F)F)cc1)c1c(N)n(CCC)c(=O)[nH]c1=O,-4.12% (inactive)
17,O=S(=O)(Nc1ncccn1)c1ccc(NS(=O)(=O)c2cccc(Cl)c2Cl)cc1,-9.09% (inactive)
18,COc1ccccc1-c1n[nH]c2c1[C@H](C)CC[C@H]2C(C)C,62.9% (active)
19,Nc1cc(C(F)(F)F)ccc1N1CCOCC1,0.97% (inactive)
20,COC(=O)C(C(=O)Nc1cccc(Cl)c1C)C1CCCC1 (stereo unspecified),-0.21% (inactive)
21,C/C(=N/NC(=O)c1ccc(NC(=O)c2ccc(F)cc2)cc1)c1ccccc1,-6.46% (inactive)
22,CCCCC(C(=O)OCC(=O)c1ccc(OC)cc1)N1C(=O)c2ccccc2C1=O (stereo unspecified),-3.44% (inactive)
23,COC(=O)CN1C(=O)N/C(=C/c2ccc(OC)c(C)c2OC)C1=O,-9.01% (inactive)
24,c1ccc(Nc2nc(N3CCOCC3)c3ccccc3n2)cc1,79.3% (active)

row,SMILES,inhibition
1,CCC(C)(C)NC(=O)CN(C(=O)C(=O)Nc1ccc2c(c1)OCCO2)C(C)(C)CC,9.2% (inactive)
2,CC(C)OCCCNC(=O)c1cc(Sc2ccc(F)cc2)nc2ccccc12,50.2% (active)
3,COc1ccccc1C(=O)C(O)c1ccccc1OC (stereo unspecified),1.96% (inactive)
4,Cc1ccc(O)c(CCc2ccccc2)n1,87.9% (active)
5,O=C(NCc1ccco1)c1ccc(NS(=O)(=O)c2cccc([N+](=O)[O-])c2)cc1,-9.32% (inactive)
6,CCO[C@H]1OC(C(=O)NCc2ccccc2)=C[C@@H](c2coc3ccccc3c2=O)[C@@H]1CCCO,8.75% (inactive)
7,CC(c1ccco1)N(C(=O)COc1ccccc1[N+](=O)[O-])c1ccccn1 (stereo unspecified),1.39% (inactive)
8,COc1cc(C(=O)N2C(=O)c3cccc(N)c3C2=O)cc(OC)c1OC,-3.21% (inactive)
9,C=CCn1c(COc2ccc(F)cc2)nnc1SCC(=O)Nc1cccc(S(N)(=O)=O)c1,1.1% (inactive)
10,O=C(CCSc1ccccc1)N1CCN(c2ccccc2F)CC1,-5.13% (inactive)
11,Cc1ccc(C(=O)OC2CCCN(C)C2)cc1 (stereo unspecified),-6.05% (inactive)
12,COc1ccc(C2OCC3(CO2)SC(=O)NC3=O)cc1OC (stereo unspecified),-7.62% (inactive)
13,O=C(N/N=C/c1ccccc1O)/C(=C/c1ccccc1)CCO,97.6% (active)
14,CCOC(=O)N1CCN(C(=O)c2nn(-c3ccc(C)cc3)c(=O)c3c2c2ccccc2n3C)CC1,-5.83% (inactive)
15,CCOC(=O)C1(S(=O)(=O)c2ccccc2)CCN(Cc2ccccc2)CC1,1.91% (inactive)
16,CCOC(=O)CSc1ccccn1,-7.49% (inactive)
17,Cc1cc(C)c(C#N)c(SCc2[nH]nc3c2C(c2ccccc2)C(C#N)=C(N)O3)n1 (stereo unspecified),8.99% (inactive)
18,COc1ccc(N2CCN(C(=O)/C(C#N)=C/c3ccccc3)CC2)cc1,6.39% (inactive)
19,NC(=O)COC(=O)c1cc(S(=O)(=O)N2CCN(c3ccccc3)CC2)ccc1Cl,-1.75% (inactive)
20,Cc1cccc(C)c1NC(=O)C1(C)c2cccc[n+]2CC(=O)N1Cc1cccs1 (stereo unspecified),13.1% (inactive)
21,COc1ccccc1/C=C/CN1CCC(CO)(Cc2ccccc2)CC1,32.1% (inactive)
22,CCCc1nnc(SCC(=O)N2C(C)CCCC2C)n1CC (stereo unspecified),-8.2% (inactive)
23,CCNC(=O)CC1C(=O)N(c2ccc(F)cc2)C(=O)N1CCc1sccc1C (stereo unspecified),-7.58% (inactive)
24,Cc1ccc(S(=O)(=O)/N=C(\N)c2ccc(F)cc2)cc1,-1.71% (inactive)

row,SMILES,inhibition
1,CCOc1ccc(Br)cc1CSC(=N)N,33.2% (inactive)
2,CCOC(=O)c1cnc(-n2nc(C)cc2C)nc1Nc1cccc(C(C)=O)c1,4.22% (inactive)
3,COc1ccc(C(C[N+](=O)[O-])n2nc(C)cc2C)cc1 (stereo unspecified),100% (active)
4,Cc1ccccc1CSc1nnc(-c2ccccc2)c(=O)[nH]1,-8.07% (inactive)
5,O=c1[nH]n(-c2cccc(Cl)c2)c2ncccc12,-7.31% (inactive)
6,Cc1cc(SCC(=O)c2ccccc2)nc(SCC(=O)c2ccccc2)n1,-2.75% (inactive)
7,O=C(NCCCn1ccnc1)C(=O)c1cn(CC(=O)N2CCCCCC2)c2ccccc12,10.8% (inactive)
8,COC(=O)c1cc(S(=O)(=O)NC2CCN(Cc3ccccc3)CC2)cn1C,79.3% (active)
9,CCOC(=O)C1=C(C)NC(C)=C(C(=O)OCC)C1c1ccccn1,8.25% (inactive)
10,CC(C)n1c(SCC(=O)Nc2ccccc2N2CCCCC2)nc2c1c(=O)n(C)c(=O)n2C,58.5% (active)
11,CC(=O)c1sc(NC(=O)C2=NN(c3ccccc3)C(=O)CC2)nc1C,2.95% (inactive)
12,CC1(C)CC(=O)C(C2c3ccccc3S(=O)(=O)c3ccccc32)C(=O)C1,-3.12% (inactive)
13,O=C(/C=C/c1ccc(Cl)cc1Cl)c1cccnc1,100% (active)
14,O=C(COC(=O)CCc1ccc(S(=O)(=O)N2CCOCC2)cc1)Nc1cccc(Cl)c1,-4.95% (inactive)
15,Cc1noc(C)c1S(=O)(=O)Nc1ccc(C(=O)N2CCN(c3ccc(F)cc3)CC2)cc1,4.11% (inactive)
16,Cn1cc(CN2CCCC(CO)C2)c(-c2ccc(Oc3ccccc3)cc2)n1 (stereo unspecified),88.6% (active)
17,NC(=O)COC(=O)/C=C/c1ccc2ccccc2n1,8.85% (inactive)
18,CC(=O)c1c(O)cc2n(c1=O)-c1ccc(Cl)cc1C2(C)C,-6.77% (inactive)
19,COc1ccc2[nH]c(=O)c(CNc3ccc(C)c(C)c3)cc2c1,98.6% (active)
20,COc1ccc(CCNC(=O)c2cc3sccc3n2C)cc1OC,7.15% (inactive)
21,Cc1nnc(N/N=C/C2CC=CCC2)[nH]c1=O (stereo unspecified),-5.21% (inactive)
22,CCOc1ccc(NC(=O)CCC(=O)N/N=C/c2ccc([N+](=O)[O-])s2)cc1,96.6% (active)
23,Cc1ccc(-n2c(N)c(C(=O)N3CCOCC3)sc2=S)c(C)c1,6.62% (inactive)
24,CCn1c(=N)c(C(=O)NCCCOC)cc2c(=O)n3cccc(C)c3nc21,28.4% (inactive)

row,SMILES,inhibition
1,Cc1ccc(C(=O)N/C(=C\c2ccco2)C(=O)N2CCSCC2)cc1C,10.4% (inactive)
2,CCOC(=O)c1oc2c(CN3CCN(CCO)CC3)c(O)c(CC)cc2c(=O)c1-c1nc2ccccc2s1,-5.26% (inactive)
3,COc1ccc(C(=O)CSc2nnnn2C)c(OC)c1,-1.53% (inactive)
4,O=S(=O)(NCCc1ccc(F)cc1)c1cccc2cccnc12,-0.53% (inactive)
5,O=c1[nH]c(CN2CCOCC2)nc2scc(-c3ccccc3)c12,-8.93% (inactive)
6,CC(=O)c1c(-c2ccccc2)c2ccccc2[nH]c1=O,-2.95% (inactive)
7,CCOc1ccc(NC(=S)N2CCCCCC2)cc1,3.65% (inactive)
8,COc1ccc(NC(=O)/C(C#N)=C\c2cc(OC)c(OCc3ccc(C(=O)O)cc3)cc2Br)cc1,4.82% (inactive)
9,CCCc1[nH]nc2c1C(c1c(C)nn(-c3ccccc3)c1Cl)C(C#N)=C(N)O2 (stereo unspecified),8.77% (inactive)
10,O=C(/C=C/c1ccco1)Nc1cccc(-c2nc3ccccc3[nH]2)c1,28.8% (inactive)
11,CSc1ccc(CN2C(=O)NC3(CCCCCC3)C2=O)cc1,9.1% (inactive)
12,C=CCC1(CC=C)CCCN1C(=O)CC1C(=O)NCCN1Cc1ccccc1OC (stereo unspecified),2.2% (inactive)
13,Cc1ccc(OCC(=O)Nc2ccccc2Sc2ccc(Cl)cc2)c([N+](=O)[O-])n1,7.6% (inactive)
14,CCC(=O)c1ccc(N2CCN(C(=O)c3cc([N+](=O)[O-])ccc3F)CC2)c(F)c1,12.8% (inactive)
15,COc1ccccc1/C=N\Nc1cc(C)nc(-n2nc(C)cc2C)n1,98.9% (active)
16,Cn1cnc([N+](=O)[O-])c1Nc1ccccc1O,-4.52% (inactive)
17,N#Cc1c(-c2ccc(Cl)cc2)c2c([nH]c1=S)CCCC2,-2.73% (inactive)
18,CCn1cc(CNC(=O)c2cc([N+](=O)[O-])c(C)c([N+](=O)[O-])c2)cn1,18.8% (inactive)
19,COCC(C)NC(=O)CSc1nc2nn(-c3ccccc3)c(=O)c-2c2n1CCCCC2 (stereo unspecified),34.5% (inactive)
20,CCCCCC(=O)Nc1ccc(C(=O)N/N=C/c2ccc([N+](=O)[O-])cc2)cc1,34.7% (inactive)
21,CCC(C(=O)OCCN(CC)CC)c1ccccc1 (stereo unspecified),-7.09% (inactive)
22,Cc1noc(C)c1S(=O)(=O)N(CC(=O)Nc1ccc2c(c1)OCCO2)c1ccc(C(C)C)cc1,55.8% (active)
23,CCN1CCN(C(c2cccnc2)c2cc(Cl)c3cccnc3c2O)CC1 (stereo unspecified),52.4% (active)
24,COc1ccc(N(Cc2cc3cc(OC)ccc3[nH]c2=O)S(C)(=O)=O)cc1,2.96% (inactive)
